Reference: PubChem BioAssay (NCI)
Compounds without any hit were thinned out: in the full panel of roughly 83,000, 20% have a hit.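 96-well plates, one dose, 48 hours. Percent growth reported; active if below 10.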 Values without a mark were called inactive. Activity calls are given as the source filed them.

Experiments:
Test in all cases: NCI-60 one-dose screen, 48 h (100 = growth as untreated, 0 = no growth, -100 = all killed)
Details in all cases: 10 µM unless noted
[1] = tested on: SR leukemia
[2] = tested on: RPMI-8226 leukemia
[3] = tested on: OVCAR-8 ovarian
[4] = tested on: OVCAR-5 ovarian
[5] = tested on: OVCAR-4 ovarian
[6] = tested on: SK-OV-3 ovarian
[7] = tested on: IGROV1 ovarian
[8] = tested on: OVCAR-3 ovarian
[9] = tested on: HS 578T breast
[10] = tested on: NCI/ADR-RES ovarian

SMILES | growth [1] | growth [2] | growth [3] | growth [4] | growth [5] | growth [6] | growth [7] | growth [8] | growth [9] | growth [10]
Cc1cc(C)nc(SC2=C(Nc3cccc(Cl)c3C)C(=O)N(Cc3ccccc3)C2=O)n1 | 31.8% [30 µM] | 12.5% [30 µM] | 64.2% [30 µM] | 81.8% [30 µM] | 49% [30 µM] | 91.6% [30 µM] | 73% [30 µM] | 64.6% [30 µM] | 60.7% [30 µM] | 52.1% [30 µM]
O=c1c(F)cn(Cc2ccccc2CCl)c(=O)n1Cc1ccccc1CCl | -57.5% (active) | -48.6% (active) | -20.3% (active) | -76.8% (active) | -15.3% (active) | 10.3% | -37.3% (active) | -44.6% (active) | -3.05% (active) | -9.91% (active)
O=[N+]([O-])c1ccccc1/C=N\NC(=S)N/N=C/c1ccccc1[N+](=O)[O-] | 19% | 87.3% | 102% | 86.4% | 98.9% | 69.1% | 15% | -27% (active) | 62.9% | 14.4%
c1ccc(CCNc2ncnc3[nH]ncc23)cc1 | 107% | 67% | 95% | 82.5% | 81.1% | 109% | 83.5% | 108% | 66.3% | 97.9%
COc1ccc2nc(NC(=O)CSc3nnc4n3S(=O)(=O)c3ccccc3N4c3ccccc3)sc2c1 | 66.6% | 66.8% | 51.2% | 94.2% | 91.8% | 100% | 27.7% | 104% | 89.6% | 93.5%
CCOC(=O)c1c(C)oc2ncnc(N3CCN(C(=S)Nc4ccccc4)CC3)c12 | 94.5% | 83.3% | 94% | 90% | 85.1% | 96.9% | 95.4% | 103% | 87% | 90.3%
COc1cc(-c2nc3ccccc3[nH]2)ccc1OCc1nnc(-c2ccc(CC(C)C)cc2)o1 | 80.2% | 83% | 92.2% | 114% | 90.9% | 99.1% | 92.3% | 95.2% | 87.4% | 89.8%
CC(=O)Oc1ccc(Cl)cc1CN(C(C)=O)C1CCCCC1 | 92.9% | 84% | 97.1% | 103% | 119% | 99.7% | 98.2% | 114% | 104% | 110%
O=C1OC(c2ccccc2)C(O)=C1c1ccccc1 (stereo not given) | 109% | 96.5% | 100% | 99.2% | 121% | 115% | 111% | 102% | 110% | 116%
NC(=NC1C2CC3CC(C2)CC1C3)Nc1ccc(I)cc1 (stereo not given) | -10.1% (active) | 20.6% | 70.1% | 38.9% | 20.2% | 77.6% | 4.42% (active) | 53.9% | 33% | 49.5%
CCNC(=O)Oc1ccc(/C(=C(\C)c2ccc(Cl)cc2)c2ccc(OCCN3CCCCC3)cc2)cc1 | -20.8% (active) | -4.11% (active) | 70.4% | 74.9% | 43.7% | 63.2% | 56.8% | 60.8% | 55.9% | 64.9%
C#CCOc1ccc2ncnc(Nc3cccc(CNC(=O)C=C)c3)c2c1 | 103% [8.25 µM] | 101% [8.25 µM] | 95.8% [8.25 µM] | 100% [8.25 µM] | 92.5% [8.25 µM] | 107% [8.25 µM] | 88.8% [8.25 µM] | 104% [8.25 µM] | 91.9% [8.25 µM] | 107% [8.25 µM]
COc1cc2c(cc1OC)C(Sc1ccc(SC)cc1)c1c(nc(N)c(C#N)c1N)O2 (stereo not given) | -37.4% (active) | -37.9% (active) | -90.6% (active) | -63.1% (active) | -94.8% (active) | -85.1% (active) | -68.9% (active) | -88.7% (active) | 4.87% (active) | -23.2% (active)
O=[N+]([O-])c1ccc2c(c1)Cc1cc(F)ccc1-2 | 103% | 89.3% | 103% | 96.6% | 91.7% | 99.1% | 105% | 113% | 95.6% | 106%
COc1cc2c(cc1-c1c(C)noc1C)ncc1nc(C3CCC(F)(F)CC3)n([C@H](C)COC(F)F)c12 | 22.7% | 18.5% | 44.3% | 82.5% | 48.1% | 10.5% | 40.6% | 39.6% | 13.9% | 40.1%
COc1cc(/C=C/C(=O)Nc2cccnc2Nc2ccc(F)cc2)cc(OC)c1OC | 82.5% | 69.1% | 81.7% | 105% | 93% | 107% | 139% | 113% | 99.4% | 101%
COc1cccc2c1C(=O)c1c(O)c3c(c(O)c1C2=O)C[C@](O)(C(=O)CO)C[C@H]3O[C@@H]1C[C@@H](NC(=O)CCCN(C)C2(c3ccc(F)cc3)CC3CCC2C3)[C@H](O)[C@@H](C)O1 (stereo not given in full) | -60.2% (active) | -41% (active) | -43.1% (active) | -48.3% (active) | -68.9% (active) | 84.4% | 55.2% | -84.8% (active) | 51.2% | 82.4%
CCN(CC)S(=O)(=O)c1ccc(OC)c(NC(=O)c2[nH]c(C)c3c2CCCCC3=O)c1 | 43.4% | 16.7% | 41.1% | 54.1% | 49.5% | 20.4% | 24.8% | 39% | 16.4% | 40.2%
COc1ccc2c(c1)C(=O)/C(=C/c1ccccn1)CC2 | 7.35% (active) | -10.3% (active) | 85.4% | 92.1% | 83.8% | 98% | 85.6% | 62.1% | 98.1% | 88.6%
COc1ccc(O)c(N=Nc2nccs2)c1 | 13.4% | 25.3% | 52.1% | 120% | 37.1% | 85.2% | 70.2% | 39.9% | 103% | 53.6%
CCCOc1cc2ccccc2cc1C(=O)Nc1nc(N)c2c(ccc3nccc32)[nH]1 | -16.2% (active) | -40.5% (active) | -49% (active) | -67.7% (active) | -50.9% (active) | -77.2% (active) | -47% (active) | -60.5% (active) | -56.1% (active) | -8.57% (active)
